# The campaign covered roughly 48,000 compounds. About 13,000 (27%) showed an effect of 50% or more. The list shows a part of the results.
# System: Wolbachia pipientis
# Experiment: Anti-Wolbachia Cell-Based Screen
# Type: functional
# Parameters: scale not given: in the data most compounds retested in dose-response had high values
# Conditions: 5 µM
row,Compound,Percent Effect [%]
1,CC(C)CCn1cc(C(C(=O)O)N2CCSCC2)cn1 (stereo not given),100.1
2,CCC(=O)N1CCC(c2nc(N3CCOCC3)ncc2S(C)(=O)=O)CC1,98.3
3,CC(C)NC(=O)C1CCc2nnc(CNC(=O)c3ccc(Cl)cc3Cl)n21 (stereo not given),98.13
4,Cc1cccc(CN2CCC(NCC3CNc4cc(C)nn4C3)CC2)c1 (stereo not given),17.46
5,CC(C)Cc1noc(CN(C)C(=O)C2COc3ccccc3C2)n1 (stereo not given),-0.9273
6,CN(CCc1ccccn1)C(=O)Nc1cccnc1N1CCCC1,-10.3
7,CCn1ncc2c1C(COCC1CC1)CN(S(=O)(=O)N(C)C)C2.O=C(O)C(F)(F)F (stereo not given),4.655
8,Cc1ccc2cc(CN(C)Cc3ccncn3)c(=O)[nH]c2c1,-11.97
9,CCc1oc(C(=O)OC)cc1Cn1cccc(C(F)(F)F)c1=O,2.78
10,CNC(=O)COc1ccc(CNCc2ccc(F)cc2F)cc1,-7.839
11,COc1cccc2c1OCC(CNC(=O)Cc1csc(C(C)=O)c1)C2 (stereo not given),-8.032
12,CCN(Cc1ccoc1)C(C(N)=O)c1cccc(Br)c1 (stereo not given),12.55
13,CCN1CCc2c(sc3c2C(=O)NC(/C=C/c2ccco2)N3)C1 (stereo not given),144
14,Cc1nc[nH]c1-c1nccn1CCCN(C)C,-1.575
15,Cc1noc2nc3c(c(C(=O)/N=c4\[nH]ncs4)c12)CCC3,123.1
16,Cc1ccc2c(c1)c(CNC(C)Cn1ccnc1)nn2C (stereo not given),4.186
17,Cc1cc(=O)c(C(=O)N2CCC(C(O)Cc3ccccc3)CC2)c(C)[nH]1 (stereo not given),97.46
18,Cc1ccc(S(C)(=O)=O)cc1C(=O)NS(C)(=O)=O,-9.422
19,Cc1ccc(CNC(=O)NCC(=O)N2CCCC2)c(N2CCCC2)c1,-13.16
20,COc1cc(C(=O)NS(=O)(=O)c2cccc(C#N)c2)cc(OC)c1Br,100.1
21,CCOc1ccc(C#N)cc1NC(=O)N1CCOC(C(N)=O)C1 (stereo not given),8.32
22,c1cc(CNCC2CNc3ccnn3C2)cc(N2CCOCC2)n1 (stereo not given),104.3
23,O=C(c1scc2c1OCCO2)N1CCOC(Cc2ccc(F)cc2)C1 (stereo not given),-34.62
24,CN(CC(F)(F)F)C(=O)c1ccc(F)c(NS(C)(=O)=O)c1,-3.424
25,COc1ccc(C2CCCN2C(=O)c2ccc(=O)n(C)c2)cc1OC (stereo not given),-4.846
26,COCC(=O)N1CCCn2c(CN3CCCCC3)nnc2C1.O=C(O)C(F)(F)F,-12.43
27,c1ccc(-c2nnc(N3CCCC4(CCOC4)C3)s2)cc1 (stereo not given),56.2

row,Compound,Percent Effect [%]
1,O=C(NCC1(CO)CC1)c1ccccc1F,-18.48
2,Cc1cnc(N2CCOC3(CCCN(C(=O)C(C)C)C3)C2)nc1 (stereo not given),-6.845
3,c1ccc(Cc2nc(C3CC3)nn2-c2ccc3c(c2)OCCO3)nc1,5.106
4,O=C(NC1CCCC1)C1Cc2nc(-c3ccsc3)sc2N1CC1CC1 (stereo not given),63.55
5,Cc1ccc(OCC2CCCN(c3nc(CO)cs3)C2)cc1 (stereo not given),87.49
6,C[C@@H](CO)NC(=O)c1ccc2nc(NS(C)(=O)=O)sc2c1,93.82
7,c1cc(-c2n[nH]cc2-c2ccnc(N3CCCC3)n2)ccn1,100.8
8,Cn1cc(C2CC(=O)NC23CCN(C(=O)c2ccc[nH]2)CC3)cn1 (stereo not given),-5.816
9,O=C(O)C(F)(F)F.O=C(c1ccccc1F)N1C[C@H]2CCC[C@@]2(COCc2ccncc2)C1,-1.474
10,CC(c1nnc(-c2cccs2)o1)N1CCn2c(nnc2C2CC2)C1 (stereo not given),-4.966
11,O=c1cc(Cn2cncn2)nc2n1CCCN(CC1CC1)C2,-9.621
12,Cc1cc(C(=O)N2CCCC(N3CCCCCC3)C2)nn1C(C)(C)C (stereo not given),-14.1
13,O=C(NCCN1CCNCC1)c1c(O)c2ccccc2[nH]c1=O,23.98
14,O=C(CCc1cc2n(n1)CCN(Cc1ncc[nH]1)C2)N1CCCC1,6.822
15,CCn1cc(CN2CCC(CNC(C)=O)CC2)cc1C#N,3.567
16,COCCN(Cc1ccc(F)cc1Cl)C(=O)c1c(C)noc1C,-7.474
17,CCN(CC(C)C#N)C(=O)CSc1ccc(C(F)(F)F)cn1 (stereo not given),-16
18,Cc1cccc(N2CCN(CCC(=O)NCc3cccnc3)CC2)c1,6.039
19,CN(Cc1cc2n(n1)CCN(C(=O)[C@H]1CCCO1)C2)Cc1nccs1,100.4
20,O=c1n(Cc2ncccn2)nc(C2CCNCC2)n1-c1ccccc1,0.768
21,O=C(Nc1nnn[nH]1)c1ccc(I)c(F)c1,14.38
22,CCC(NC(=O)CN(C)Cc1ccc(C)o1)c1ccc(Br)cc1 (stereo not given),7.959
23,CCn1c(NCc2ccco2)nc2c(C)nn(C)c2c1=O,25.01
24,CN(Cc1cnc(C(C)(C)C)nc1)Cc1nc2ccc(F)cc2[nH]1,92.92
25,COc1cc(C)c(C2CC(=O)NCc3nc4sccn4c32)cc1C (stereo not given),-46.51
26,COc1ccc(CN2CCn3cc(CNC(=O)C4CCC4)nc3C2)cc1.O=C(O)C(F)(F)F,-6.087
27,CCOc1c(Cl)cccc1NCc1cc(C)on1,3.225

row,Compound,Percent Effect [%]
1,COC(=O)C(NC(=O)c1ccc(N(C)C)nc1)c1ccccc1 (stereo not given),15.6
2,COc1ccc(-c2cc(C[C@@H]3C[C@H](N(C)C)C3(C)C)no2)cc1,1.876
3,COc1ncccc1CNC(=O)N1CCC(CNC(C)=O)CC1,18.77
4,O=C(O)C(F)(F)F.c1cnc(N2CCO[C@H]3[C@H](OCCN4CCCC4)CC[C@@H]32)nc1,-8.905
5,Cc1cc(NC(=O)CCc2ccsc2)n(C)n1,5.21
6,CN(C)c1nc(N)nc(CSCCC(=O)Nc2cccc(Cl)c2)n1,5.106
7,Cc1ccn(Cc2nc(CC(C)C)no2)c(=O)c1,-2.116
8,COC(=O)CC(c1ccccc1)c1oc(C)cc(=O)c1O (stereo not given),9.59
9,COc1ccnc(N2CCN(C(=O)CN3CCCC3=O)CC2)n1,-1.755
10,Oc1nnc(-c2cccs2)c2sc(N3CCCCC3)nc12,11
11,CCCN1CCCN(C(=O)c2ccc(Oc3cccnc3)cc2)CC1,1.766
12,Cc1ccccc1-n1cc(-c2ccnc(N[C@@H](CO)C(C)C)n2)cn1,-0.1007
13,COc1cc(N2CCC3(CCN(C(=O)c4cccnc4)CC3)C2)ncn1.O=C(O)C(F)(F)F,-2.068
14,O=C(c1cccn1Cc1cccs1)N1CCN(C(=O)C2CC2)CC1,-0.05599
15,CCc1n[nH]c(C2CN(Cc3nc(C4CC4)no3)CCO2)n1 (stereo not given),14.51
16,Cc1cnn(CCNCc2nc(-c3ccsc3)oc2C)c1,-10.22
17,Cc1ccc(C(=O)N2C[C@H](NS(C)(=O)=O)[C@@H](C(C)C)C2)cc1F,7.707
18,O=C(c1n[nH]cc1Cl)N1CCOC(Cc2cccc(C(F)(F)F)c2)C1 (stereo not given),16.6
19,CC(C)(C)CN1CCC[C@H]1c1nc(-c2cncnc2N)no1,-5.651
20,CNC(=O)CC1CCN(Cc2nc(-c3ccc(SC)cc3)oc2C)CC1,-19.45
21,CC(C)c1ccn(C2(C(=O)O)CCN(c3cc(C(N)=O)ccn3)CC2)n1,10.23
22,CCN(CC)c1ccc(C(=O)N2C[C@@H]3CC[C@H](C2)N(CCOC)C3)cc1,14.63
23,Cc1noc(CSc2ccc(C(F)(F)F)cn2)n1,-11.43
24,CN(Cc1ccco1)Cc1cnc2n1CCN(S(C)(=O)=O)CC2.O=C(O)C(F)(F)F,3.882
25,Cc1nccn1-c1ccc(N2CCC(N[C@H](C)C(C)C)CC2)cc1,17.33
26,O=C(NCCc1ccn(-c2ccccc2)n1)N1CCSCC1,87.95
27,CC(C)NC(=O)C1Cc2nc(-c3ccsc3)sc2N1CC1CC1 (stereo not given),78.87

row,Compound,Percent Effect [%]
1,COCCNC(=O)CN(C)Cc1ccc(F)cc1Cl,14.02
2,O=C(CN1CCCS1(=O)=O)Nc1ccc(OC2CCCC2)c(Cl)c1,-10.49
3,CC(C)=CCN1CCc2onc(-c3ccc(F)c(F)c3)c2C1,-6.636
4,Cc1nc(NC(=O)C2CCCN(C(=O)C3CC3)C2)sc1C (stereo not given),22.45
5,CCc1cc(C(=O)N2CCCn3nc(CCC(=O)O)cc3C2)cs1,-7.139
6,Cc1nccc(C2CN(Cc3cc[nH]n3)CCO2)n1 (stereo not given),-9.06
7,O=C(Cc1ccccc1O)Nc1ccc(N2CCCC2)nc1,0.2058
8,CSCC(CCO)NC(=O)Nc1cc(C)ccc1C (stereo not given),-5.082
9,Cc1c(C(=O)N2CCCC(n3nnc4cc(F)ccc43)C2)cnn1C (stereo not given),103.4
10,O=c1cc(CN2CCCC2)nc2n1CCCN(Cc1ccsc1)C2,8.942
11,NC(=O)Cn1cc(NC(=O)N2CCCC2)cn1,-13.27
12,O=C(NCCc1ccncc1)C1CCN(Cc2ccco2)CC1,7.688
13,Cc1csc(CNC(=O)NCC(O)c2cccc(Cl)c2)n1 (stereo not given),-23.66
14,Cc1ccc2cc(CNCCCN3CCOCC3)c(=O)[nH]c2c1C,110.9
15,Cc1ccc(OCCNC(=O)C2CCOCC2)c(C)c1,-7.551
16,Cc1cccc(CNC(=O)CCc2c(C)nc3cc(O)nn3c2C)n1,101.6
17,Cc1cc(S(=O)(=O)N2CCC(S(C)(=O)=O)C2)ccc1F (stereo not given),74.96
18,CSC(C)C(=O)NCCC(=O)N1CCN(c2ccccn2)CC1 (stereo not given),112.5
19,OC[C@@H]1CCCN1c1nccc(-c2c[nH]nc2-c2ccncc2)n1,132.9
20,CC(C)(C)C(=O)NC[C@H]1Cn2c(-c3ccccc3)cnc2CO1,-8.442
21,Cc1ccc(CN2CCC3(CC2)COCCN3S(C)(=O)=O)o1.O=C(O)C(F)(F)F,105
22,COC(=O)c1cccc(C(=O)N(C)Cc2ccsc2)c1,77.93
23,Cc1ccc(N2CCCC(NCc3ccsc3)C2)nn1 (stereo not given),-6.53
24,CCC(CC)C(=O)NS(=O)(=O)c1ccc(C#N)cc1C(F)(F)F,103.7

# — ChEMBL document CHEMBL3988442, “University of Dundee, Small-Polar-MMV Screening Library” (2021)
